Results as given in PubChem BioAssay AID1159580 (chemical genetic matrix, 2015).
Screen size: about 5,500 compounds; about 2,000 (36%) were called active. Inconclusive results (about 18%) are left out. Rule as the data show it: active = normalized growth mostly below about 0.91 (no sharp cut-off); inconclusive = no clear call, values can overlap the other calls; inactive = mostly above about 0.92. This is one part of the list.

Assay: chemical genetic growth profiling, strain panel (AID 1159580);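 also: tested at 20 µM; growth read once vehicle control cultures reached saturation at 30 °C; 1 = growth at the plate median or of vehicle wells; lower values mean less growth of the strain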
Settings: S. cerevisiae deletion strains, growth OD
[1] = locus YAL040C, strain CLN3, hits give low values
[2] = locus YCL061C, strain MRC1 (second series), hits give low values
[3] = locus YDR363W, strain ESC2, hits give low values
[4] = locus YER002W, strain NOP16, hits give low values
[5] = locus YMR263W, strain SAP30, hits give low values
[6] = locus YNL175C, strain NOP13, hits give low values
[7] = locus YNL197C, strain WHI3, hits give low values
[8] = locus YNL224C, strain SQS1, hits give low values
[9] = locus YOR083W, strain WHI5 (second series), hits give low values
[10] = locus YPL055C, strain LGE1, hits give low values
[11] = locus YPL241C, strain CIN2, hits give low values

Measured: normalized growth

COC(=O)c1c(C)cc(O)cc1O
inactive: locus YAL021C, strain ccr4, hits give low values 1.02 | locus YAL026C, strain drs2, hits give low values 1 | locus YAL030W, strain snc1, hits give low values 1 | locus YBL061C, strain skt5, hits give low values 1.02 | locus YBR009C, strain hhf1, hits give low values 1 | locus YBR023C, strain chs3, hits give low values 1.01 | locus YBR171W, strain sec66, hits give low values 1 | locus YBR231C, strain swc5, hits give low values 1.01 | locus YBR279W, strain paf1, hits give low values 1.02 | locus YCL011C, strain gbp2, hits give low values 1.01 | locus YCL016C, strain dcc1, hits give low values 1.01 | locus YCL061C, strain MRC1, hits give low values 1.01 | locus YCL069W, strain vba3, hits give low values 0.999 | locus YCR088W, strain abp1, hits give low values 0.994 | locus YDL005C, strain med2, hits give low values 1.01 | locus YDL040C, strain nat1, hits give low values 1 | locus YDR001C, strain nth1, hits give low values 0.998 | locus YDR069C, strain doa4, hits give low values 1.01 | locus YDR137W, strain rgp1, hits give low values 1 | locus YDR159W, strain sac3, hits give low values 1.02 | locus YDR195W, strain ref2 1.05 | locus YDR297W, strain sur2, hits give low values 1.01 | locus YDR334W, strain swr1, hits give low values 1.01 | locus YDR335W, strain msn5, hits give low values 1.01 | locus YDR392W, strain spt3, hits give low values 0.978 | locus YEL003W, strain gim4, hits give low values 1.01 | locus YEL037C, strain rad23, hits give low values 1.01 | locus YEL061C, strain CIN8 (second series), hits give low values 1.01 | locus YER015W, strain faa2, hits give low values 1 | locus YER016W, strain bim1, hits give low values 1.01 | locus YER111C, strain swi4, hits give low values 1.03 | locus YER155C, strain BEM2 (second series), hits give low values 0.995 | locus YFR010W, strain ubp6, hits give low values 1.02 | locus YGL167C, strain pmr1, hits give low values 1.01 | locus YGL173C, strain kem1, hits give low values 1.02 | locus YGL227W, strain vid30, hits give low values 1 | locus YGL240W, strain doc1, hits give low values 1 | locus YGL253W, strain hxk2, hits give low values 1.01 | locus YHR013C, strain ard1, hits give low values 1.03 | locus YHR027C, strain rpn1, hits give low values 1.02 | locus YHR030C, strain SLT2, hits give low values 0.994 | locus YHR079C, strain IRE1, hits give low values 0.996 | locus YHR142W, strain chs7, hits give low values 1 | locus YJL092W, strain hpr5, hits give low values 0.998 | locus YJL095W, strain BCK1 (second series), hits give low values 1 | locus YJL095W, strain BCK1, hits give low values 0.984 | locus YJL115W, strain asf1, hits give low values 1.01 | locus YJL129C, strain trk1, hits give low values 1 | locus YJL154C, strain vps35, hits give low values 1.01 | locus YJL164C, strain tpk1, hits give low values 1.01 | locus YJL166W, strain qcr8, hits give low values 0.998 | locus YJL187C, strain SWE1, hits give low values 1.01 | locus YJR066W, strain TOR1, hits give low values 0.948 | locus YKL160W, strain elf1, hits give low values 1 | locus YKR026C, strain gcn3, hits give low values 1 | locus YKR091W, strain srl3, hits give low values 1.01 | locus YLL001W, strain dnm1, hits give low values 1.02 | locus YLL026W, hits give low values 0.996 | locus YLL041C, strain sdh2, hits give low values 1.01 | locus YLR027C, strain aat2, hits give low values 1.01 | locus YLR113W, strain HOG1, hits give low values 1.03 | locus YLR221C, strain rsa3, hits give low values 0.999 | locus YLR258W, strain gsy2, hits give low values 1.01 | locus YLR262C, strain YPT6 (second series), hits give low values 0.985 | locus YLR320W, strain mms22, hits give low values 1.01 | locus YLR342W, strain FKS1, hits give low values 1.01 | locus YLR357W, strain rsc2, hits give low values 1.03 | locus YLR370C, strain arc18, hits give low values 0.992 | locus YLR384C, strain iki3, hits give low values 1.01 | locus YML120C, strain ndi1, hits give low values 0.993 | locus YMR058W, strain fet3, hits give low values 1.01 | locus YMR125W, strain sto1, hits give low values 1.02 | locus YMR129W, hits give low values 1.01 | locus YMR205C, strain PFK2, hits give low values 1.01 | locus YMR231W, strain pep5, hits give low values 1.01 | locus YNL071W, strain lat1, hits give low values 0.987 | locus YNL183C, strain NPR1, hits give low values 0.917 | locus YNL209W, strain ssb2, hits give low values 1.01 | locus YNL248C, strain rpa49, hits give low values 1.01 | locus YNL322C, strain KRE1 (second series), hits give low values 1 | locus YNR049C, strain mso1, hits give low values 1 | locus YOR001W, strain rrp6, hits give low values 1 | locus YOR070C, strain gyp1, hits give low values 1 | locus YOR080W, strain dia2, hits give low values 1.01 | locus YOR083W, strain WHI5, hits give low values 1.01 | locus YOR106W, strain vam3, hits give low values 0.999 | locus YOR231W, strain MKK1, hits give low values 0.987 | locus YOR265W, strain rbl2, hits give low values 0.999 | locus YOR270C, strain vph1, hits give low values 0.961 | locus YOR290C, strain snf2, hits give low values 1.01 | locus YPL051W, strain arl3, hits give low values 1 | locus YPL078C, strain atp4, hits give low values 0.999 | locus YPL106C, strain sse1, hits give low values 0.982 | locus YPL240C, strain hsp82, hits give low values 0.996 | locus YPL256C, strain CLN2, hits give low values 1.01

S=C=Nc1cccc(C2(N3CCCCC3)CCCCC2)c1
inactive: locus YAL013W, strain DEP1, hits give low values 0.993 | [1] 0.998 | [2] 0.998 | [3] 0.993 | [4] 1.01 | locus YJR075W, strain HOC1, hits give low values 0.984 | [5] 1 | locus YMR307W, strain GAS1, hits give low values 1 | locus YNL153C, strain GIM3, hits give low values 0.968 | [6] 0.994 | [7] 1.08 | [8] 1.04 | [9] 1 | [10] 0.939 | [11] 1

CC1(C)CCC(NC(=O)[C@@H](N)CCC(=O)O)CC1
inactive: [1] 1.02 | [2] 0.999 | [3] 1.02 | [4] 0.995 | locus YGR078C, strain PAC10, hits give low values 1.02 | [5] 0.999 | [6] 1.01 | [7] 0.998 | [8] 0.999 | locus YNL322C, strain KRE1, hits give low values 1.01 | [9] 1 | [10] 1.02 | [11] 0.996
